We go through 40 compounds from PubChem BioAssay (Tox21).

Results filed as inconclusive are left out. A number with no mark means an inactive call. Active and inactive are the calls of the source. Calls come from the whole dose curve; as a rule, active = well fitted curve in the direction sought with a large enough effect in the repeat runs; inconclusive = weak or mixed curves; inactive = no such curve, though single readings can be large; an effect the other way counts as inactive or inconclusive.
% is set by controls: 0 for no effect and ±100 for the full control effect.

The nature of the first experiment: qHTS assay to identify small molecule antagonists of the estrogen related receptor (ERR) signaling pathway (AID 1224819; note: nearly all actives have a fitted effect of over 50% in size; note: potency is the fitted concentration of half-maximal effect;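 for activity change, negative = inhibition: luminescence from an ERR-driven luciferase reporter measured with One-Glo reagent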). The conditions noted are these: ERR reporter cell line, luciferase inhibition; series mostly up to 46.1 µM; activity change, negative = inhibition: at the top concentration. In outline: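 ERR reporter cell line (NTP) plated at 2,000 cells/well, settled 6 h at 37C/5% CO2, then exposed to LOPAC compounds for 18 h at 37C. One-Glo luciferase luminescence read after 30 min at room temperature.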
On the technique in general: In qHTS, concentration-response curves come from the screen itself.
Turning to `CCCN1CCC[C@@H](c2cccc(O)c2)C1`, the “activity change, negative = inhibition” value was 8.89%.
Take `CC1OC1P(=O)(O)O` (stereo not given): the “activity change, negative = inhibition” value was 5.55%.
On the same count and under the same terms, the result for `CC(C)Oc1cccnc1N(C)C1CCN(Cc2ccccc2)CC1` reads -22%.
For `COc1ccc2c(c[n+](C)c3c4cc5c(cc4ccc23)OCO5)c1OC`, the Potency is 9.08 µM (active).
Regarding `C[C@]12N[C@H](Cc3ccccc31)c1ccccc12`, the “activity change, negative = inhibition” value was 2.75%.
For `CCCN(CCC)C1Cc2cc(OC)c(OC)cc2C1`, the “activity change, negative = inhibition” value is 22.6%.
The same measure, in the same setting: the result for `C[N+]1(C)CCc2cc3c(cc2[C@H]1[C@@H]1OC(=O)c2c1ccc1c2OCO1)OCO3` reads 9.04%; that for `CCCN1CC[C@@H]2c3cc(O)ccc3CC[C@@H]21`, 2.52%; that for `CC(=O)OCC1=C(C(=O)[O-])N2C(=O)[C@@H](NC(=O)CCC[C@@H](N)C(=O)[O-])[C@H]2SC1.[Zn+2]`, 9.09%.
On the same count and under the same terms, the result for `CC(C)(C)c1o[nH]c(=O)c1CC(N)C(=O)O` (stereo not given) reads -8.47%.
As to `Nc1ccc(CCN2CCN(c3cccc(C(F)(F)F)c3)CC2)cc1`, the Potency is 13.9 µM (active).
For `CNCCc1c[nH]c2ccc(O)cc12`, the “activity change, negative = inhibition” value is -6.87%.
Same read-out and setting: under `N[C@@]1(C(=O)O)CC[C@@H](C(=O)O)C1` stands 14%; under `CC(C)NP(=O)(NC(C)C)OP(=O)(NC(C)C)NC(C)C`, 19.4%; under `COc1ccc(CNC(=O)/C=C/c2ccc3[nH]cc(CCN(C)C)c3c2)cc1`, -3.79%.
On to `CCn1cc(C(=O)O)c(=O)c2ccc(C)nc21`, for which the “activity change, negative = inhibition” value was 17%.
Still for that read-out and setting: under `CC12NC(Cc3ccccc31)c1ccccc12` (stereo not given) stands 9.1%; under `CCOC(=O)c1ncn2c1[C@@H]1CCCN1C(=O)c1cc(OC)ccc1-2`, -18.3%; under `c1ccc2c(N3CCNCC3)cccc2c1`, 11.3%.
On the same count and under the same terms, under `NC(C(=O)O)c1cc(=O)[nH]o1` (stereo not given) stands 0.394%.
The same measure, in the same setting: under `O=[N+]([O-])c1ccc2nc(N3CCNCC3)ccc2c1` stands 15%; under `NC(CCCCCP(=O)(O)O)C(=O)O` (stereo not given), -9.51%.
Take `NCCc1c[nH]c2ccc(C(N)=O)cc12`: the “activity change, negative = inhibition” value was 14.5%.
The same measure, in the same setting: under `C[C@H](Cc1ccc2c(c1)OC(C(=O)O)(C(=O)O)O2)NC[C@H](O)c1cccc(Cl)c1` stands 11.6%; under `Clc1cc(I)cc(Cl)c1NC1=NCCN1`, -2.74%; under `c1ccc(C2(c3ccccc3)CC2C2=NCCN2)cc1` (stereo not given), 3.33%.
Consider `NC(N)=NOCC[C@H](N)C(=O)O`, for which the “activity change, negative = inhibition” value is -5.66%.
Same read-out and setting: under `CC(=O)NBr` stands 11.4%.
For `O=C1/C(=C/c2ccccc2)C[C@@]2(O)[C@H]3Cc4ccc(O)c5c4[C@@]2(CCN3CC2CC2)[C@H]1O5`, the Potency is 2.37 µM (active).
`C[N+](C)(C)CC#CCN1CCCC1=O`: the “activity change, negative = inhibition” value is 6.57%.
The same measure, in the same setting: under `C[N+]1(C)C2CCC1CC(OC(=O)c1c[nH]c3ccccc13)C2` (stereo not given) stands 4.04%.
With `NCCc1c[nH]c2ccc(O)cc12`, the “activity change, negative = inhibition” value is 6.95%.
Still for that read-out and setting: the result for `NCc1cc(=O)[nH]o1` reads 14.7%; that for `NCC(CP(=O)(O)O)c1ccc(Cl)cc1` (stereo not given), 2.87%.
In the case of `CCCCCN(C)CCC(O)(P(=O)(O)O)P(=O)(O)O`, the “activity change, negative = inhibition” value is 16.3%.
Same read-out and setting: the result for `NCCCP(=O)(O)O` reads 12.9%.
Still for that read-out and setting: under `Oc1ccc2c3c1O[C@H]1c4[nH]c5ccccc5c4C[C@@]4(O)C(C2)N(CC2CC2)CCC314` (stereo not given in full) stands -10.2%.
`Nc1ncnc2c1ncn2[C@@H]1O[C@H](COP(=O)(O)CP(=O)(O)OP(=O)(O)O)C(O)[C@H]1O` (stereo not given in full): the “activity change, negative = inhibition” value was 8.18%.
Take `O=P(O)(O)C(Cl)(Cl)P(=O)(O)O`: the “activity change, negative = inhibition” value is 2.47%.
Still for that read-out and setting: under `C[N+]1(C)CCC(OC(=O)C(c2ccccc2)c2ccccc2)CC1` stands -2.63%.

A further experiment can be described thus: qHTS assay to identify small molecule agonists of the estrogen related receptor (ERR) signaling pathway (AID 1224820). The conditions noted are these: ERR reporter cell line, luciferase agonist mode; series mostly up to 46.1 µM; activation: at the top concentration. In outline: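 ERR reporter cells (NTP line) plated 2,000/well, incubated 6 h at 37 C/5% CO2, then pinned with compounds in DMSO and held 18 h at 37 C. One-Glo added; luminescence read after 30 min at room temperature.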
On to `CCCN1CCC[C@@H](c2cccc(O)c2)C1`, for which the “activation” value was 9.62%.
For `CC1OC1P(=O)(O)O` (stereo not given), the “activation” value was 5.87%.
Same read-out and setting: under `CC(C)Oc1cccnc1N(C)C1CCN(Cc2ccccc2)CC1` stands -22.8%; under `COc1ccc2c(c[n+](C)c3c4cc5c(cc4ccc23)OCO5)c1OC`, -98%.
On to `C[C@]12N[C@H](Cc3ccccc31)c1ccccc12`, for which the “activation” value is 2.97%.
With `CCCN(CCC)C1Cc2cc(OC)c(OC)cc2C1`, the “activation” value was 23.7%.
For `C[N+]1(C)CCc2cc3c(cc2[C@H]1[C@@H]1OC(=O)c2c1ccc1c2OCO1)OCO3`, the “activation” value is 9.45%.
In the case of `CCCN1CC[C@@H]2c3cc(O)ccc3CC[C@@H]21`, the “activation” value is 13.8%.
On the same count and under the same terms, under `CC(=O)OCC1=C(C(=O)[O-])N2C(=O)[C@@H](NC(=O)CCC[C@@H](N)C(=O)[O-])[C@H]2SC1.[Zn+2]` stands 11.8%; under `CC(C)(C)c1o[nH]c(=O)c1CC(N)C(=O)O` (stereo not given), -8.41%.
The same measure, in the same setting: the result for `Nc1ccc(CCN2CCN(c3cccc(C(F)(F)F)c3)CC2)cc1` reads -62.2%.
With `CNCCc1c[nH]c2ccc(O)cc12`, the “activation” value is -6.62%.
With `N[C@@]1(C(=O)O)CC[C@@H](C(=O)O)C1`, the “activation” value was 17%.
Same read-out and setting: under `CC(C)NP(=O)(NC(C)C)OP(=O)(NC(C)C)NC(C)C` stands 29.5%; under `COc1ccc(CNC(=O)/C=C/c2ccc3[nH]cc(CCN(C)C)c3c2)cc1`, 1.92%; under `CCn1cc(C(=O)O)c(=O)c2ccc(C)nc21`, 13.8%.
Take `CC12NC(Cc3ccccc31)c1ccccc12` (stereo not given): the “activation” value was 7.32%.
On the same count and under the same terms, the result for `CCOC(=O)c1ncn2c1[C@@H]1CCCN1C(=O)c1cc(OC)ccc1-2` reads -27.6%.
For `c1ccc2c(N3CCNCC3)cccc2c1`, the “activation” value was 0.116%.
For `NC(C(=O)O)c1cc(=O)[nH]o1` (stereo not given), the “activation” value is 7.29%.
Consider `O=[N+]([O-])c1ccc2nc(N3CCNCC3)ccc2c1`, for which the “activation” value is 8.58%.
As for `NC(CCCCCP(=O)(O)O)C(=O)O` (stereo not given), the “activation” value was -10.1%.
Same read-out and setting: the result for `NCCc1c[nH]c2ccc(C(N)=O)cc12` reads 17.7%; that for `C[C@H](Cc1ccc2c(c1)OC(C(=O)O)(C(=O)O)O2)NC[C@H](O)c1cccc(Cl)c1`, 15%; that for `Clc1cc(I)cc(Cl)c1NC1=NCCN1`, -6.96%.
For `c1ccc(C2(c3ccccc3)CC2C2=NCCN2)cc1` (stereo not given), the “activation” value is 3.02%.
Same read-out and setting: under `NC(N)=NOCC[C@H](N)C(=O)O` stands -7.32%.
On to `CC(=O)NBr`, for which the “activation” value was 14.1%.
Still for that read-out and setting: the result for `O=C1/C(=C/c2ccccc2)C[C@@]2(O)[C@H]3Cc4ccc(O)c5c4[C@@]2(CCN3CC2CC2)[C@H]1O5` reads -106%; that for `C[N+](C)(C)CC#CCN1CCCC1=O`, 10.1%; that for `C[N+]1(C)C2CCC1CC(OC(=O)c1c[nH]c3ccccc13)C2` (stereo not given), 19.3%.
Regarding `NCCc1c[nH]c2ccc(O)cc12`, the “activation” value was 7.11%.
The same measure, in the same setting: under `NCc1cc(=O)[nH]o1` stands 18.5%.
The same measure, in the same setting: the result for `NCC(CP(=O)(O)O)c1ccc(Cl)cc1` (stereo not given) reads -3.91%.
On the same count and under the same terms, under `CCCCCN(C)CCC(O)(P(=O)(O)O)P(=O)(O)O` stands 22.2%.
With `NCCCP(=O)(O)O`, the “activation” value is 3.16%.
The same measure, in the same setting: the result for `Oc1ccc2c3c1O[C@H]1c4[nH]c5ccccc5c4C[C@@]4(O)C(C2)N(CC2CC2)CCC314` (stereo not given in full) reads -11.8%; that for `Nc1ncnc2c1ncn2[C@@H]1O[C@H](COP(=O)(O)CP(=O)(O)OP(=O)(O)O)C(O)[C@H]1O` (stereo not given in full), 8.67%; that for `O=P(O)(O)C(Cl)(Cl)P(=O)(O)O`, 2.92%.
`C[N+]1(C)CCC(OC(=O)C(c2ccccc2)c2ccccc2)CC1`: the “activation” value was -2.78%.
